Source: the supplement of paper PMC8728848
The full list was thinned out, with the strongest signals kept by preference.

Assays:
Test in all cases: glycan array binding signal (z-score within array); higher = stronger binding
Details in all cases: glycan notation: IUPAC condensed, linker removed
Gal3S(b1-4)GlcNAc6S = molecular target: Gal3S(b1-4)GlcNAc6S
Procedure, shortened: (§1)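 The binding signal is a Z-score computed within each array and averaged over linkers. Arrays of the same protein sequence at different concentrations or buffers were also averaged together. Data originate from 3228 arrays in the Consortium for Functional Glycomics database, kept only where the protein sequence was available.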

Gal6S(b1-4)GlcNAc6S = molecular target: Gal6S(b1-4)GlcNAc6S
Procedure, shortened: as §1

GalNAc(b1-3)Gal = molecular target: GalNAc(b1-3)Gal
Procedure, shortened: as §1

[1] = molecular target: GalNAc(b1-4)GlcNAc(b1-2)Man(a1-3)[GalNAc(b1-4)GlcNAc(b1-2)Man(a1-6)]Man(b1-4)GlcNAc(b1-4)GlcNAc
Procedure, shortened: as §1

[2] = molecular target: GlcNAc(b1-2)Gal(b1-3)GalNAc
Procedure, shortened: as §1

[3] = molecular target: GlcNAc(b1-2)Man(a1-3)[GlcNAc(b1-2)Man(a1-6)]Man(b1-4)GlcNAc(b1-4)GlcNAc
Procedure, shortened: as §1

[4] = molecular target: GlcNAc(b1-2)Man(a1-3)[GlcNAc(b1-4)][GlcNAc(b1-2)Man(a1-6)]Man(b1-4)GlcNAc(b1-4)GlcNAc
Procedure, shortened: as §1

[5] = molecular target: GlcNAc(b1-2)[GlcNAc(b1-6)]Man(a1-6)[GlcNAc(b1-2)Man(a1-3)]Man(b1-4)GlcNAc(b1-4)[Fuc(a1-6)]GlcNAc
Procedure, shortened: as §1

[6] = molecular target: GlcNAc(b1-3)Gal(b1-4)GlcNAc(b1-3)Gal(b1-4)GlcNAc(b1-3)Gal(b1-4)GlcNAc(b1-3)Gal(b1-4)GlcNAc(b1-2)Man(a1-3)[GlcNAc(b1-3)Gal(b1-4)GlcNAc(b1-3)Gal(b1-4)GlcNAc(b1-3)Gal(b1-4)GlcNAc(b1-3)Gal(b1-4)GlcNAc(b1-2)Man(a1-6)]Man(b1-4)GlcNAc(b1-4)[Fuc(a1-6)]GlcNAc
Procedure, shortened: as §1

GlcNAc(b1-6)GalNAc = molecular target: GlcNAc(b1-6)GalNAc
Procedure, shortened: as §1

Kdn(a2-3)Gal(b1-4)Glc = molecular target: Kdn(a2-3)Gal(b1-4)Glc
Procedure, shortened: as §1

[7] = molecular target: Neu5Ac(a2-3)Gal(b1-3)GlcNAc(b1-6)GalNAc
Procedure, shortened: as §1

[8] = molecular target: Neu5Ac(a2-3)Gal(b1-3)GlcNAc6S
Procedure, shortened: as §1

[9] = molecular target: Neu5Ac(a2-3)Gal(b1-3)[Fuc(a1-4)]GlcNAc(b1-3)Gal(b1-3)[Fuc(a1-4)]GlcNAc
Procedure, shortened: as §1

[10] = molecular target: Neu5Ac(a2-3)Gal(b1-4)GlcNAc(b1-2)[Neu5Ac(a2-3)Gal(b1-4)GlcNAc(b1-6)]Man(a1-6)[Neu5Ac(a2-3)Gal(b1-4)GlcNAc(b1-2)Man(a1-3)]Man(b1-4)GlcNAc(b1-4)GlcNAc
Procedure, shortened: as §1

[11] = molecular target: Neu5Ac(a2-3)Gal(b1-4)[Fuc(a1-3)]GlcNAc(b1-6)[Gal(b1-3)]GalNAc
Procedure, shortened: as §1

[12] = molecular target: Neu5Ac(a2-3)Gal6S(b1-4)GlcNAc
Procedure, shortened: as §1

[13] = molecular target: Neu5Ac(a2-3)[GalNAc(b1-4)]Gal(b1-4)GlcNAc(b1-3)GalNAc
Procedure, shortened: as §1

[14] = molecular target: Neu5Ac(a2-6)Gal(b1-3)GlcNAc(b1-3)[Gal(b1-4)GlcNAc(b1-6)]Gal(b1-4)Glc
Procedure, shortened: as §1

[15] = molecular target: Neu5Ac(a2-6)Gal(b1-4)GlcNAc(b1-2)Man(a1-6)[Gal(b1-4)GlcNAc(b1-2)Man(a1-3)]Man(b1-4)GlcNAc(b1-4)GlcNAc
Procedure, shortened: as §1

[16] = molecular target: Neu5Ac(a2-6)Gal(b1-4)GlcNAc(b1-2)[Neu5Ac(a2-6)Gal(b1-4)GlcNAc(b1-6)]Man(a1-6)[Neu5Ac(a2-6)Gal(b1-4)GlcNAc(b1-2)Man(a1-3)][GlcNAc(b1-4)]Man(b1-4)GlcNAc(b1-4)GlcNAc
Procedure, shortened: as §1

[17] = molecular target: Neu5Ac(a2-8)Neu5Ac(a2-3)Gal(b1-4)GlcNAc
Procedure, shortened: as §1

[18] = molecular target: Neu5Ac(a2-8)Neu5Ac(a2-8)Neu5Ac(a2-3)[GalNAc(b1-4)]Gal(b1-4)Glc
Procedure, shortened: as §1

Neu5Gc(a2-3)Gal(b1-4)Glc = molecular target: Neu5Gc(a2-3)Gal(b1-4)Glc
Procedure, shortened: as §1

[19] = molecular target: Neu5Gc(a2-3)Gal(b1-4)GlcNAc(b1-3)Gal(b1-4)GlcNAc(b1-2)Man(a1-3)[Neu5Gc(a2-3)Gal(b1-4)GlcNAc(b1-3)Gal(b1-4)GlcNAc(b1-2)Man(a1-6)]Man(b1-4)GlcNAc(b1-4)GlcNAc
Procedure, shortened: as §1

[20] = molecular target: Neu5Gc(a2-3)Gal(b1-4)[Fuc(a1-4)]GlcNAc
Procedure, shortened: as §1

B1: EEA (Euonymus europaeus) (protein)
chain: MASTIIATGPTYRVYCRAAPNYNMIVGKGVAFLAPIDETNELQYWYKDDTYSYIKDEAGLPAFSLVNKATGLTLKHSNHHPVPVKLVTYNPNVVDESVLWSQADDRGDGYSAIRSLTNPASHLEAAPLNDWSYNGAIIMGGVWIDAYNQQWKIEPHTG
- glycan array binding signal (z-score) (Gal3S(b1-4)GlcNAc6S): -0.14
- glycan array binding signal (z-score) (Gal6S(b1-4)GlcNAc6S): -0.097
- glycan array binding signal (z-score) (GalNAc(b1-3)Gal): -0.178
- glycan array binding signal (z-score) [1]: 0.509
- glycan array binding signal (z-score) [2]: -0.138
- glycan array binding signal (z-score) [3]: -0.152
- glycan array binding signal (z-score) [4]: -0.242
- glycan array binding signal (z-score) [5]: -0.204
- glycan array binding signal (z-score) [6]: -0.221
- glycan array binding signal (z-score) (GlcNAc(b1-6)GalNAc): -0.056
- glycan array binding signal (z-score) (Kdn(a2-3)Gal(b1-4)Glc): -0.177
- glycan array binding signal (z-score) [7]: -0.187
- glycan array binding signal (z-score) [8]: -0.092
- glycan array binding signal (z-score) [9]: -0.246
- glycan array binding signal (z-score) [10]: -0.137
- glycan array binding signal (z-score) [11]: -0.043
- glycan array binding signal (z-score) [12]: -0.212
- glycan array binding signal (z-score) [13]: 0.46
- glycan array binding signal (z-score) [14]: -0.232
- glycan array binding signal (z-score) [15]: -0.233
- glycan array binding signal (z-score) [16]: -0.179
- glycan array binding signal (z-score) [17]: -0.253
- glycan array binding signal (z-score) [18]: -0.063
- glycan array binding signal (z-score) (Neu5Gc(a2-3)Gal(b1-4)Glc): -0.084
- glycan array binding signal (z-score) [19]: -0.183
- glycan array binding signal (z-score) [20]: -0.482
